Inconclusive results are not listed. A call without a number means that no potency is given here. Unmarked numbers belong to inactive results. Active and inactive are the calls of the source. Calls follow the shape of the dose curve; as a rule, active = well fitted curve in the direction sought with a large enough effect; inconclusive = small, poorly fitted or top-dose-only effect, or another doubt; inactive = no such curve, though single readings can be large; an effect the other way counts as inactive or inconclusive.
Columns and labels:
[1] = target: Rap guanine nucleotide exchange factor 3 (Homo sapiens) (UniProt O95398); assay: Confirmatory qHTS for antagonist of cAMP-regulated guanine nucleotide exchange factor 3 (EPAC1) (AID 1645880); also: nearly all actives have a fitted effect of over 55% in size; also: potency is read from the fitted curve at half-maximal effect
Summary of the method: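 Released BODIPY-GDP fluoresces less than Rap1-bound BODIPY-GDP; the signal is followed at 480/540 nm at 5-min intervals over 30 min, after 5 min at room temperature. Reactions contain 100 nM EPAC1, 250 nM RAP1B-BODIPY-GDP and 50 uM GDP; results are normalized to ATA and DMSO.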

[2] = target: Rap guanine nucleotide exchange factor 3 (Homo sapiens) (UniProt O95398); assay: Confirmatory qHTS for agonist of cAMP-regulated guanine nucleotide exchange factor 3 (EPAC1) (AID 1645881); also: nearly all actives have a fitted effect of over 75% in size; also: potency is read from the fitted curve at half-maximal effect;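 as to activation: EPAC1 catalysed release of BODIPY-GDP from Rap1B seen as fluorescence loss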
[3] = target: Rap guanine nucleotide exchange factor 4 (Homo sapiens) (UniProt Q8WZA2); assay: Confirmatory qHTS for agonist of cAMP-regulated guanine nucleotide exchange factor 4 (EPAC2) (AID 1645884);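 also: nucleotide exchange releases bodipy-GDP from Rap1 and this lowers its fluorescence; nearly all actives have a fitted effect of over 65% in size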; also: potency is read from the fitted curve at half-maximal effect
[4] = target: Rap guanine nucleotide exchange factor 4 (Homo sapiens) (UniProt Q8WZA2); assay: Confirmatory qHTS for antagonist of cAMP-regulated guanine nucleotide exchange factor 4 (EPAC2) (AID 1645885); also: nearly all actives have a fitted effect of over 25% in size; also: potency is read from the fitted curve at half-maximal effect
[5] = target: Rap guanine nucleotide exchange factor 3 (Homo sapiens) (UniProt O95398); assay: Counterscreen qHTS for antagonist of cAMP-regulated guanine nucleotide exchange factor 3 (EPAC1) (AID 1645888)
Summary of the method: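 Measured: fluorescence of BODIPY-GDP bound to Rap1B, which falls as exchange proceeds. Conditions include 50 uM competing GDP, 5 and 30 min reads, and a later cAMP challenge for antagonist detection.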

Chain of Rap guanine nucleotide exchange factor 3 (Homo sapiens) (O95398 whole entry, looked up): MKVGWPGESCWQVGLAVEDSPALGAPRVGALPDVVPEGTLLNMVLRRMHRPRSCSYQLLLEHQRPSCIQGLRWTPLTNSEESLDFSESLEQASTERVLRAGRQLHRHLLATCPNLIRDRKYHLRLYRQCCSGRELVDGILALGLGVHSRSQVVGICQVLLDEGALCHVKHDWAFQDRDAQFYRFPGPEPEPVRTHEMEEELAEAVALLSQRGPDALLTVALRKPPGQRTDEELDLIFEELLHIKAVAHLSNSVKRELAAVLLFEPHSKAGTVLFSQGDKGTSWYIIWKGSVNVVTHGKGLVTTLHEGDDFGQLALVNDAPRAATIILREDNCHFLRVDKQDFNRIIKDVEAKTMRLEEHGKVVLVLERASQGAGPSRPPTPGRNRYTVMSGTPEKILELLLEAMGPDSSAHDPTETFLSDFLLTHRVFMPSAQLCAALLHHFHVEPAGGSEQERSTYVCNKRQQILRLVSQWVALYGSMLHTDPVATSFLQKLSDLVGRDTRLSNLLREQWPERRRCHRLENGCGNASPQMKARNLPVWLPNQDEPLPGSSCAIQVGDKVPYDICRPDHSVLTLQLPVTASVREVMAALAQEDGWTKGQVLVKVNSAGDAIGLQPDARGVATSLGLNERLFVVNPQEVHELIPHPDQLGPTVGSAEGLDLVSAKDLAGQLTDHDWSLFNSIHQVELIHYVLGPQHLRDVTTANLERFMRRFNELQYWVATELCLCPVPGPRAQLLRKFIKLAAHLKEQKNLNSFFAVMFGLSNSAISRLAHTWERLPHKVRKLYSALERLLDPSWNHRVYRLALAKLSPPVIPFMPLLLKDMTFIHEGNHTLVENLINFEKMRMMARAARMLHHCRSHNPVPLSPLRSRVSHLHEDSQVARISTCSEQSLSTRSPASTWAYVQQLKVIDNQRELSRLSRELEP
Chain of Rap guanine nucleotide exchange factor 4 (Homo sapiens) (Q8WZA2 whole entry, looked up): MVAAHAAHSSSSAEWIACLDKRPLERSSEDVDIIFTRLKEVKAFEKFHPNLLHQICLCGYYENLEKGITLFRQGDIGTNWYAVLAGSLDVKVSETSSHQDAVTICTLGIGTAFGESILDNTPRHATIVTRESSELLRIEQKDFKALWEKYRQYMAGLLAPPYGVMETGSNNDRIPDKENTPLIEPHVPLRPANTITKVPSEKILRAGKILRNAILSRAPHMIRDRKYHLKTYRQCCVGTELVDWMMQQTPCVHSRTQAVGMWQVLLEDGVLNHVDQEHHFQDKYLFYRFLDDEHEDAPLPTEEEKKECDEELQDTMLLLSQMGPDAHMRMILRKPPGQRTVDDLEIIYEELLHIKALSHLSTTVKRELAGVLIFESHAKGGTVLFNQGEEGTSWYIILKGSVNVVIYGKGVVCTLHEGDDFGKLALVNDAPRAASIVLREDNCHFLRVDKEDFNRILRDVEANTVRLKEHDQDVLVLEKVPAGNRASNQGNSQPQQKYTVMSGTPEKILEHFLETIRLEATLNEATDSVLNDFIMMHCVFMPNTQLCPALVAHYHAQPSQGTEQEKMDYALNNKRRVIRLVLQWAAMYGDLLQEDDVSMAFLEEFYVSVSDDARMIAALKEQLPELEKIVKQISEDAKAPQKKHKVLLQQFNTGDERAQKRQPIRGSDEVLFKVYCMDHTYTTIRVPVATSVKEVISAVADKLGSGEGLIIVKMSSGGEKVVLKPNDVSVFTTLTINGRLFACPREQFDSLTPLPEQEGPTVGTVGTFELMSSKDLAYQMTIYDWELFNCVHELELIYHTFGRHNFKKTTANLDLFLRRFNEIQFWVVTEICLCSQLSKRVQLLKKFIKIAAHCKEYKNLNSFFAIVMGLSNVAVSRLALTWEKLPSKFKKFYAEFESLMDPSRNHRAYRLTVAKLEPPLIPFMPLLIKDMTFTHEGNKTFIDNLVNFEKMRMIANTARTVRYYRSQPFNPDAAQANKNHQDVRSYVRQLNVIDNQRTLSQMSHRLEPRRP

SMILES	Potency [1]	Potency [2]	Potency [3]	Potency [4]	Potency [5]	activation [3]	activity change, negative = inhibition [5]
OCC[n+]1ccc(/C=C/c2c[nH]c3ccccc23)cc1	inactive	56.2 µM (active)	100 µM (active)	inactive	inactive	–	–
COC(=O)c1ccc2nc(C3CCCCC3)c(Cc3cccc(F)c3)n2c1	inactive	inactive	inactive	inactive	inactive	–	–
CC(=NNC(=O)c1ccccc1N)c1ccccc1O	2.51 µM (active)	inactive	–	inactive	–	0.484% [at 17.1 µM, percent relative to cAMP agonist control]	-1.34% [at 30.8 µM]
Cc1cc(-c2ccc(Br)s2)nc(-n2cccc2)n1	inactive	inactive	inactive	inactive	inactive	–	–
Cc1ccc(S(=O)(=O)Nc2ccccc2C=Nc2cccc(C)c2C)cc1	inactive	inactive	inactive	inactive	inactive	–	–
Cc1cccc(-n2c(O)c(C=Nc3ccccc3O)c3ccccc3c2=O)n1	inactive	inactive	inactive	inactive	inactive	–	–
Clc1c(Cl)c(Cl)c2n[nH]nc2c1Cl	75.7 µM (active)	inactive	inactive	19 µM (active)	inactive	–	–
CCC(C)N(C(=O)COC(=O)C1CCN(S(=O)(=O)c2ccc(C)c(C)c2)CC1)C1CCS(=O)(=O)C1 (stereo not given)	inactive	inactive	inactive	inactive	inactive	–	–
CCOC(=O)N1CCN(c2ccc(S(=O)(=O)N(Cc3ccccc3)Cc3ccccc3)cn2)CC1	inactive	inactive	inactive	inactive	inactive	–	–
CN(C)C(CNS(=O)(=O)c1ccc(Cl)cc1)c1cccnc1 (stereo not given)	inactive	inactive	inactive	inactive	inactive	–	–
Clc1ccc(CSc2nnc(-c3ccncc3)s2)cc1	inactive	inactive	inactive	inactive	inactive	–	–
CCOC(=O)c1ccccc1NC(=O)c1c(-c2ccccc2)noc1C	inactive	inactive	inactive	inactive	inactive	–	–
CCOC(=O)[C@H]1Nc2ccc(Cl)cc2[C@@H]2[C@H]1C1CC(c3ccccc31)N2C(=O)OCc1ccccc1 (stereo not given in full)	inactive	inactive	–	inactive	–	1.97% [at 17.1 µM, percent relative to cAMP agonist control]	4.44% [at 30.8 µM]
CC1(c2ccccc2)CC(C)(C)N2C(=O)Cc3cccc1c32 (stereo not given)	inactive	inactive	inactive	33.8 µM (active)	inactive	–	–
CCCC(=O)Nc1nnc(SCc2cc(=O)c3ccc(C)cc3[nH]2)s1	inactive	inactive	inactive	inactive	inactive	–	–
C/C(C/C(C)=C1/SC(=S)NC1=O)=C1\SC(=S)NC1=O	1.69 µM (active)	inactive	inactive	21.3 µM (active)	inactive	–	–
COc1ccc(S(=O)(=O)N2CCC[C@H]2C(=O)N2CCC[C@H]2C(=O)NCc2ccccc2)cc1C	inactive	inactive	–	inactive	–	4.41% [at 17.1 µM, percent relative to cAMP agonist control]	-5.32% [at 30.8 µM]
CNc1ccc(/C=C(\C#N)C(=O)Nc2ccccn2)cc1[N+](=O)[O-]	inactive	inactive	–	inactive	–	0.449% [at 17.1 µM, percent relative to cAMP agonist control]	-23.3% [at 30.8 µM]
Cc1cccc(C(=O)Nc2ccc3c(c2)ncn3C)c1	inactive	inactive	inactive	inactive	inactive	–	–
COc1ccc2oc(C)c(C(=O)c3ccc(C)cc3)c2c1	inactive	inactive	–	inactive	–	14.7% [at 17.1 µM, percent relative to cAMP agonist control]	-20.6% [at 30.8 µM]
CCOCCCn1c(SCC(=O)Nc2cccc(OC)c2)nc2ccccc2c1=O	inactive	inactive	inactive	inactive	inactive	–	–
CCCCC(CC)Cn1c(Oc2ccccc2)nc2c1c(=O)n(C)c(=O)n2C (stereo not given)	inactive	inactive	inactive	inactive	inactive	–	–
O=C1N=c2ccccc2=C1c1sc(Nc2ccc(O)cc2)nc1O	30.1 µM (active)	inactive	inactive	inactive	inactive	–	–
CC1CC(C)CN(C(=O)COC(=O)CNC(=O)C23CC4CC(CC(C4)C2)C3)C1 (stereo not given)	inactive	inactive	inactive	inactive	inactive	–	–
O=C(/C=C/c1ccc2c(c1)OCO2)Nc1cc(S(=O)(=O)N2CCOCC2)ccc1N1CCOCC1	inactive	inactive	inactive	inactive	inactive	–	–
Nc1c(C(=O)Nc2ccc3c(c2)OCCO3)nnn1Cc1cccc(Br)c1	inactive	inactive	–	inactive	–	11.4% [at 17.1 µM, percent relative to cAMP agonist control]	-24.5% [at 30.8 µM]

Source: PubChem BioAssay (NCATS)
